Hits are enriched below; roughly 2.5% of the tested compounds scored in any of these assays.
Jurkat NFkB inh: lowers PMA/ionomycin-induced NF-kB signal in Jurkat cells. PMA/ionomycin-induced NF-kB luciferase reporter, luminescence. inhibition, % at 4 µM. 330,000 compounds, 0.53% hits; in the data active = inhibition above about 50%
697 NFkB inh: inhibitors of the PMA/ionomycin-induced NF-kB reporter in 697 B cells. inhibition, % at 4 µM. 697 B-cell NF-kB luciferase reporter, 16 h. 330,000 compounds, 0.33% hits; in the data active = inhibition above about 35%
TMEM16A act: mouse TMEM16A channel activation, primary screen. Q8BHY3. HEK293 TMEM16A/YFP-H148Q/I152L, iodide quench fluorescence; hits give low values. 340,000 compounds, 0.3% hits. B-score at 10 µM;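 active = fluorescence-ratio B-score plate-corrected deviation score at least 3 library SD below zero, with starting fluorescence score within 5 deviations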;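 also: channel opened by trigger with iodide after compound preincubation; score built on the fluorescence ratio of max minus min over baseline; more negative score means more quench and so TMEM16A activation or potentiation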
TMEM16A inh: blocks the mouse calcium-activated chloride channel TMEM16A; Q8BHY3; HEK293 TMEM16A/YFP iodide influx fluorescence, ionomycin; normalized B-score (activity score, 25-100; higher = stronger inhibition) at 10 µM; 310,000 compounds, 1.2% hits;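 active = ratio plate-corrected score three or more library SD toward inhibition, starting fluorescence score within five deviations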;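 also: score derived from kinetic fluorescence span divided by baseline fluorescence per well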
aSyn 5UTR inh: MLPCN primary screen, SNCA 5' untranslated region. alpha-synuclein 5'UTR reporter, inhibitor activity. inhibition, % (tested at 7.5 µM). 300,000 compounds, 0.82% hits; in the data active = inhibition above about 60%;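 also: H4 neuroglioblastoma cells stably carrying SNCA 5'UTR luciferase fusion; 0% = DMSO wells and 100% = positive control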
KLF5 inh: suppresses KLF5 promoter-driven expression; DLD-1 KLF5 promoter-luciferase reporter, luminescence; inhibition, % at 5 µM; 290,000 compounds, 0.23% hits;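 active = inhibition above a per-plate limit of that plate's mean compound inhibition plus 3 SD, cut at about 60% in these data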;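 also: 0% = DMSO wells and 100% = LY294002 at 200 µM; higher means less KLF5 promoter-driven luciferase light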
Jurkat NFkB conf: inhibitors of the PMA/ionomycin-induced NF-kB reporter in Jurkat cells, retest. shares compounds with Jurkat NFkB inh. Jurkat NF-kB luciferase, 16 h. inhibition, % at 4 µM. 2,700 compounds, 27% hits;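 active = inhibition reaching about 45% at 4 µM in either replicate, limit read from the data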;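 also: plate controls were PMA/ionomycin stimulated DMSO wells for no effect and unstimulated DMSO wells for full effect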
Starred values were filed as active, the others as inactive; i = inactive; . = no result shown.

SMILES	Jurkat NFkB inh	697 NFkB inh	TMEM16A act	TMEM16A inh	aSyn 5UTR inh	KLF5 inh	Jurkat NFkB conf
Cc1onc(-c2ccccc2)c1C(=O)OCC(=O)N1CCN(c2ccccc2)CC1	-3	11	i	i	7	.	.
COc1ccccc1C(=O)N1CCN(c2cccc(Cl)c2)CC1	56*	-35	i	i	64*	60	33
COC1=CC(=O)C=C(OC)C1(O)CC(C)=O	.	.	i	.	.	.	.
CC(C)c1ccc(C2(C)NC(=O)N(CC(=O)N3CCN(C(=O)c4cccs4)CC3)C2=O)cc1 (configuration not stated)	-9	9	i	.	.	.	.
COc1cc(/C=C(\C#N)C(=O)N2CCOCC2)ccc1OCc1ccccc1	-24	8	i	i	-120	-20	.
O=C(Nc1ccc(-c2nc3cccnc3s2)cc1)c1ccco1	-186	-194	i	i	-51	-95	-64
COc1ccc(-c2cc(=Nc3ccc(C(=O)O)cc3)c3cc(C)ccc3o2)cc1	-178	-143	i	i	4	-135	-116
COc1ccc(S(=O)(=O)N2CCCOC2CNC(=O)C(=O)NCCc2ccco2)cc1C (configuration not stated)	43	2	i	i	-22	19	.
CCC(=O)Nc1c(C#N)c2nc3ccccc3nc2n1C1CCCCC1	5	-16	i	i	9	2	.
CCc1c(C)c2c(C)nn(-c3ccccc3)c2oc1=O	9	10	i	i	9	-2	.
Cn1nnnc1Sc1ncnc2scc(-c3ccsc3)c12	-13	-89	i	.	.	.	.
C/C(=C\C(=O)c1ccc(C)cc1)Nc1cccc(O)c1	-186	-188	i	i	-284	-17	-7
CN(CC(=O)Nc1c(Cl)cccc1Cl)C(=O)c1cccn1C	6	-21	i	i	22	-30	.
Oc1ccccc1-c1cc(-c2ccccc2)n[nH]1	-181	-200	i	.	.	.	-81
COc1ccc(NC(=S)Nc2ccccn2)cc1	-95	-120	i	i	-168	-114	.
CCN(c1ccccc1)S(=O)(=O)c1cc2c3c(c1)CCN3C(=O)CC2	-7	-7	i	i	-7	.	.
Cc1ccc(C(=O)N2c3ccccc3OCC2C)cc1 (configuration not stated)	15	13	.	i	3	5	.
OC(c1cc(-c2ccc(C(F)(F)F)cc2)nc(C(F)(F)F)c1)C1CCCCN1 (configuration not stated)	52*	-22	i	i	103*	-2	18
NC(=O)c1ccc(NS(=O)(=O)c2ccccc2F)cc1	-1	20	i	i	24	14	.
COc1cccc(N2CCN(C(=O)c3ccc(CS(=O)c4ccc(Cl)cc4)o3)CC2)c1 (configuration not stated)	51*	0	i	i	107*	53	14
CCc1ccc2oc(-c3ccc(OC)cc3)cc(=Nc3c(C)n(C)n(-c4ccccc4)c3=O)c2c1	-232	-236	i	100*	-77	-80	-115
CC1=C/C(=N\OS(=O)(=O)c2ccccc2)C(C)=CC1=O	51*	-13	-6.4*	100*	.	-53	28
COc1ccccc1NC(=O)Cn1nnc(C(=O)NCc2cccs2)c1N	53*	-13	i	i	86*	56	63*
CN(CC(=O)Nc1ccc(Cl)c(C(F)(F)F)c1)C(=O)CNC(=O)C1CCCCC1	-9	-1	i	.	.	.	.
O=C(/C=C/Nc1ccc(F)cc1)c1ccc(Br)cc1	-163	-164	i	i	-181	-13	15
SMILES	Jurkat NFkB inh	697 NFkB inh	TMEM16A act	TMEM16A inh	aSyn 5UTR inh	KLF5 inh	Jurkat NFkB conf
Cc1cccnc1CCNCc1c(C(=O)N2C[C@@H](C)O[C@@H](C)C2)nc2ccc(Cl)cn12	0	-16	i	i	4	-29	.
CCOc1ccccc1C=C1SC(=S)NC1=O	.	.	i	.	.	.	.
N#C/C(=N\Nc1ccccc1[N+](=O)[O-])C(=N)N1CCCCC1	-184	-119	i	i	-112	-195	-75
CC(C(=O)Nc1ccc2c(c1)OCO2)N(C)CC(=O)Nc1ccc(Cl)cc1 (configuration not stated)	.	.	i	.	.	.	.
Cc1ccc(NC(=O)CSc2cn[nH]n2)cc1	4	23	i	i	-18	-15	.
COc1ccc(Nc2nc(N)c(C(=O)c3ccc(OC)cc3)s2)cc1	50	-61	i	i	18	41	14
CCC(C)(C)NC(=S)Nc1ccc(-c2nc3ccc(C)cc3s2)cc1	-175	-157	i	i	-79	-94	-128
CNC[C@H]1Oc2ccc(NC(=O)Cc3cn(C)c4ccccc34)cc2CC(=O)N([C@@H](C)CO)C[C@H]1C	17	14	i	.	.	.	.
CCOC(=O)C1=C(C)NC(C)=C(C(=O)OCC)C1C(=O)OCC(=O)NCCc1ccccc1	-4	-10	i	.	.	.	.
Fc1cccc(/C=N/Nc2ccccn2)c1	-54	-61	i	i	-277	-91	.
O=C(NCc1ccc2c(c1)OCO2)c1cc([N+](=O)[O-])ccc1N1CCCCC1	65*	-54	i	i	28	48	30
COc1ccc(N(Cc2cc3cc(OC)ccc3[nH]c2=O)S(=O)(=O)c2ccc(NC(C)=O)cc2)cc1	69*	-2	i	i	93*	28	21
COc1ccc(Cn2c(C3CC3)nc3ccc(NC(=O)c4cccnc4)cc3c2=O)cc1	-2	-88	i	i	-176	-5	.
O=C(Nc1ccc2c(c1)OCCO2)c1ccc2ccccc2n1	-165	-119	i	i	.	-11	-111
COc1ccc(-c2nnc(SCc3ccccc3F)o2)cc1	-161	-204	i	i	-163	-147	-87
Cc1ccnc(NC(=O)c2sc3cc(Cl)ccc3c2Cl)c1	-165	-146	i	i	-140	-28	-56
Oc1ccccc1C1NN=C(c2ccccc2)S1 (configuration not stated)	-175	-214	i	i	-80	-66	-121
CC(NC(=O)c1c(F)cccc1Cl)c1ccc(-n2ccnc2)cc1 (configuration not stated)	-11	9	i	i	17	-14	.
CC(=O)Nc1ccc(/C=C/c2nc3ccccc3o2)cc1	-150	-145	i	i	-128	-237	-100
CCCNC(=O)CN1CCC(c2nc3ccccc3[nH]2)CC1	-3	8	i	i	45	-22	.
O=C(Nc1ccc2c(c1)OCO2)c1ccc(Cl)s1	-155	-88	i	i	-194	-133	-87
CCOC(=O)CSc1nc(-c2ccncc2)ccc1C#N	-210	-118	i	i	-138	-173	-75
Cc1ccc(-c2nn3nnnc3c3ccccc23)cc1C	10	-12	i	i	35	-9	.
